Results filed as inconclusive are left out. The source holds several records for some structures; these can differ, active in one and inactive in another. Calls of active or inactive are those of the source. The call rests on the fitted dose curve; in most records, active means well fitted cell-killing curve with a large enough effect in the repeat runs (not every such curve was filed as active); inconclusive means weak or mixed curves, or effect the other way; inactive means no such curve, though single readings can be large or run the other way.
Test: qHTS assay to identify small molecule antagonists of the estrogen related receptor signaling pathway with the pleiotropic PPARgamma coactivator (PGC) from Tox21 10K library - cell viability counter screen (AID 1224840); further: nearly all actives have a fitted effect of over 40% in size
Settings: PGC/ERR reporter cells viability, CellTiter-Fluor, 17.5 h; series mostly up to 92.4 µM; viability change, negative = cytotoxic: at the top concentration
Description: National Center for Advancing Translational Sciences [NCATS]
NIH Chemical Genomics Center [NCGC]
U.S. Environmental Protection Agency [EPA]
National Institutes of Environmental Health Sciences [NIEHS]
National Toxicology Program [NTP]
U.S. Food and Drug Administration [FDA]
Estrogen related receptors (ERRs), the first orphan nuclear receptors discovered, play an important role in the control of cellular energy metabolism. ERRs are required for high-energy production in response to the environmental challenges. The pleiotropic PPARgamma coactivator (PGC) is a major partner of ERR and a key regulator in energy homeostasis. Together they have been implicated in the etiology of metabolic disorders such as Type 2 diabetes and metabolic syndrome. ERR-alpha was also identified as an adverse marker for breast cancer progression; ERR-alpha-positive tumors have a poor prognosis. To screen and to identify environmental compounds that perturb the ERR and PGC/ERR signaling pathways could provide valuable information for potential therapeutic or preventive measures in the treatment of metabolic disease. To differentiate true PGC/ERR antagonists or agonist from cytotoxic substances, the assay is multiplexed with cell viability assay.
Tox21 Assay Protocol Summary:
The PGC/ERR cells were dispensed at 2,000 cells/5 ul/well in 1536-well white plates using a Multidrop dispenser. After the assay plates were incubated at a 37 C/5% CO2 incubator for 6 hours, 23 nL of compounds dissolved in DMSO, positive and negative controls or DMSO only was transferred to the assay plate by a pin tool. The plates were incubated at 37 C for 17.5 hours. 1 ul/well of CellTiter-Fluor reagent was added into the assay plates using a Flying Reagent Dispenser. After 30-minute incubation at 37 C/5% CO2, the fluorescence intensity in the plates was measured using a ViewLux plate reader.
On the % scale 0 is the no-effect control and ±100 the full control effect; potency means the concentration at half of the fitted maximal effect.

| Compound | viability change, negative = cytotoxic | Potency |
| --- | --- | --- |
| O=c1cc(CO)occ1O | 7.71% [at 42.5 µM] (inactive) |  |
| NS(=O)(=O)c1cc2c(cc1Cl)NC(C1CC3C=CC1C3)NS2(=O)=O (stereo not given) | 1.43% [at 42.5 µM] (inactive) |  |
| O=C(O)CCCl | -0.457% (inactive) |  |
| CCS(=O)(=O)c1ccc(OC)c(C(=O)OC)c1 | 1.3% [at 42.5 µM] (inactive) |  |
| FC(F)OC(Cl)C(F)(F)F (stereo not given) | 11.8% (inactive) |  |
| O=C1CCCCCCCCCCCN1 |  | inactive |
| CC(C)(C)NCCNC(C)(C)C | 10.1% (inactive) |  |
| CCOC(=O)c1c(C)n(C)c2ccc(O)cc12 | -2.54% [at 42.5 µM] (inactive) |  |
| COC(C)(C)CCCC(C)CC=O (stereo not given) | 2.77% (inactive) |  |
| NC(CSCC(=O)O)C(=O)O (stereo not given) | 0.937% [at 42.5 µM] (inactive) |  |
| NS(=O)(=O)c1cc(C(=O)O)cc(N2CCCC2)c1Oc1ccccc1 | 10.7% [at 42.5 µM] (inactive) |  |
| O=C1CCCC(=O)C1 | 7.84% (inactive) |  |
| N=C(N)c1ccc(OCCCOc2ccc(C(=N)N)cc2)cc1 | -7.16% [at 42.5 µM] (inactive) |  |
| CC(C)(O)C(=O)c1ccccc1 | 6.99% (inactive) |  |
| CN1CCCC1 | 2.42% (inactive) |  |
| OCCCC1CCCCC1 | 4.54% (inactive) |  |
| O=c1n(CCO)c(=O)n(CCO)c(=O)n1CCO |  | inactive |
| Nc1nc2c(ncn2COC(CO)CO)c(=O)[nH]1 | -0.478% [at 42.5 µM] (inactive) |  |
| CO[C@]12C[C@@H](COC(=O)c3cncc(Br)c3)CN(C)[C@@H]1Cc1cn(C)c3cccc2c13 | -2.31% [at 42.5 µM] (inactive) |  |
| O=C1CC2CC1C1CCCC21 (stereo not given) | 4.07% (inactive) |  |

| Compound | viability change, negative = cytotoxic | Potency |
| --- | --- | --- |
| Cc1ccc(Cl)cc1Cl | 5.3% (inactive) |  |
| CN(C)CCCN1c2ccccc2CCc2ccc(Cl)cc21 |  | 54.5 µM (active) and inactive |
| C[C@](N)(Cc1ccc(O)cc1)C(=O)O | -0.23% [at 8.39 µM] (inactive) |  |
| C[C@H](NC(CCc1ccccc1)C(=O)O)C(=O)N1CCC[C@H]1C(=O)O (stereo not given in full) | 8.82% [at 42.5 µM] (inactive) |  |
| CC(C[N+](C)(C)C)OC(N)=O (stereo not given) | 13.8% [at 42.5 µM] (inactive) |  |
| CN1N=C(C(N)=O)CCC1=O | 19.2% [at 42.5 µM] (inactive) |  |
| CC(C)NCCCC1(C(N)=O)c2ccccc2-c2ccccc21 | 6.87% [at 42.5 µM] (inactive) |  |
| C[C@H]1C[C@@H](O)CC(C)(C)C1 | -1.14% (inactive) |  |
| Cc1c(NC(C)C)c(=O)n(-c2ccccc2)n1C | 9.27% [at 42.5 µM] (inactive) |  |
| CC(C)NC(=O)NC(C)C | 8.54% (inactive) |  |
| CN1CCN(c2cc3c(cc2F)c(=O)c(C(=O)O)cn3-c2ccc(F)cc2)CC1 | -1.39% [at 42.5 µM] (inactive) |  |
| CCOc1ccc(C(=O)OCCN(CC)CC)cc1 | 2.31% [at 42.5 µM] (inactive) |  |
| ClC(Cl)(Br)Br | -3.61% (inactive) |  |
| N=C(N)c1ccc2cc(OC(=O)c3ccc(N=C(N)N)cc3)ccc2c1 | -7.18% [at 42.5 µM] (inactive) |  |
| CC[N+](C)(C)c1cccc(O)c1 | 18% [at 42.5 µM] (inactive) |  |
| O=C1OC(=O)C2CCCCC12 (stereo not given) | -1.96% (inactive) |  |
| Cc1sccc1Br | 15.6% [at 42.5 µM] (inactive) |  |
| C=C[Si](OC(=C)C)(OC(=C)C)OC(=C)C | 10.8% (inactive) |  |
| CCCN(CCC)CCc1cccc2c1CC(=O)N2 | 13.4% [at 42.5 µM] (inactive) |  |
| CCOC(=O)CC(C)=O | 1.74% (inactive) |  |

From PubChem BioAssay (Tox21)
